PubChem BioAssay (NCI)
Compounds without any hit were thinned out: in the full panel of roughly 83,000, 20% have a hit.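 Results are percent growth after 48 hours of single-concentration exposure. 100 means growth as in untreated cells, lower positive values show inhibition; negative values down to -100 show cell death.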 Values without a mark were called inactive. Calls of active or inactive are those of the source. Rule for the calls: active = growth percent below 10; inactive = the rest.

The compounds below were run on NCI-H522 lung (assay: NCI-60 one-dose screen, 48 h (100 = growth as untreated, 0 = no growth, -100 = all killed)). Details: 10 µM unless noted.

Going from `Cc1ccc(-c2nc(C#N)c(S(=O)(=O)N(C)CCO)o2)cc1` to `N#Cc1c(-c2ccc(Cl)cc2)cc(-c2cc3ccccc3o2)nc1SCC(=O)c1ccc(Cl)cc1`, the growth rises from 17.5% to 97.5%.

First: Cc1ccc(C2CC(c3ccc(Nc4nc(NCCO)nc(NCCO)n4)cc3)=NN2c2ccc(Cl)cc2)cc1 (stereo unspecified)
Second: COc1ccc(C2CC(c3ccc(OC)cc3O)=NN2c2ccc(S(N)(=O)=O)cc2)cc1 (stereo unspecified)
The growth of the first is higher: 67% for the first, 34% for the second.

First: CN(C)CCCn1c2c(c3cc(-c4cccc(S(N)(=O)=O)c4)ccc3c1=O)C(=O)c1ccccc1-2
Second: CCCn1cc(/C=N\N=C2\C(=O)Nc3ccc(C)cc32)c2ccccc21
The growth of the first is higher: 44.9% for the first, 13.8% for the second.

Going from `COc1ccc2cc(/C=C3\N=C(c4cc(OC)c(OC)c(OC)c4)OC3=O)c(OC)nc2c1` to `COc1cc(F)c(-c2nc3c(C)cccc3n2Cc2c(F)cccc2F)c(F)c1`, the growth falls from 82.3% to 73.4%.

Compared with `CC(=O)Nc1c(C(=O)Nc2ccccc2)sc2nc3c(cc12)C(OC(C)=O)CCC3` (stereo unspecified), `Cc1ccccc1NC(=O)c1sc2nc(C)c(C(C)O)cc2c1N` (stereo unspecified) is lower in growth: 74.4% for the first, 32.8% for the second.

Compared with `COc1cc(/C=C/C(=O)c2cccs2)ccc1OCc1ccc(Cl)nc1`, `Oc1ccc(CNNc2ccnc3c(O)cccc23)c2cccnc12` is lower in growth: 86.1% for the first, 13% for the second.

Going from `N#Cc1c(-c2ccc(F)cc2)nc(N=Nc2c(O)[nH]c3ccc(Cl)cc23)nc1N1CCOCC1` to `O=C1CCC23OC(c4ccccc4N12)C(O)C(O)C3O` (stereo unspecified), the growth rises from 53.4% to 81%.

For `CCCCCOC(=O)c1ccccc1O`, the growth was 87.4%.

With `C=C(C)[C@@H]1CC[C@]2(C(=O)OCCOCCOCC[P+](c3ccccc3)(c3ccccc3)c3ccccc3)CC[C@]3(C)[C@H](CC[C@@H]4[C@@]5(C)CC[C@H](OC(=O)C(Cl)Cl)C(C)(C)[C@@H]5CC[C@]43C)[C@@H]12` the growth was -24.4% (active).
`COC(=O)/C=C/c1cc(OC(C)=O)c2c(c1)C(C(=O)OC)C(c1ccc(OC(C)=O)c(OC(C)=O)c1)O2` (stereo unspecified) was tested, and the growth was -20.8% (active).
With `O=C(Nc1ccc(S(=O)(=O)NC2CCCCCC2)cc1)C(c1ccccc1)S(=O)(=O)c1ccc(F)cc1` (stereo unspecified) the growth was -16% (active).
In the case of `N#Cc1ccc(C2C3=C(CCCC3=O)OC3=C2C(=O)c2ccccc2C3=O)cc1` (stereo unspecified), the growth is reported as 0.737% (active).
For `COCCOCCOCc1n(Cc2ccc3ccccc3c2)c2ccccc2[n+]1Cc1ccc2ccccc2c1`, the growth was -16.6% (active).
`CCc1ccc(OCc2ccccc2C(=O)Nc2ccc3nc(C)cc(N)c3c2)cc1` was tested, and the growth was -84.5% (active).
`COc1ccc(C2C(c3ccccc3)C(=O)N2c2cc(OC)c(OC)c(OC)c2)cc1I` (stereo unspecified) was tested, and the growth was -9.3% (active).
For `C=C1C(=O)O[C@H]2[C@H]1CC/C(COC(=O)CCCCCCC(=O)OC/C1=C/CC[C@@]3(C)O[C@H]3[C@H]3OC(=O)C(=C)[C@@H]3CC1)=C\CC[C@@]1(C)O[C@@H]21`, the growth was -81% (active).
In the case of `CCCCCCCCCCCCCC1=NCC[N+]1(CCO)Cc1ccccc1` (stereo unspecified), the growth is reported as -82.6% (active).
`Nc1c(C(=O)Nc2cccc3ccccc23)sc2nc3c(cc12)CCCCC3` was tested, and the growth was 0.413% (active).
`Cc1c(Cl)cccc1NC(=O)c1sc2nc3c(cc2c1N)CCCCCC3` was tested, and the growth was -27.7% (active).
In the case of `CC1(C)Cc2c(Br)c(Br)c(Br)c(OCC(O)CN3CCOCC3)c2O1` (stereo unspecified), the growth is reported as -84.2% (active).
`C=C1C(=O)O[C@H]2[C@H]1CC/C(COC(=O)CCCCCCCCC(=O)OC/C1=C/CC[C@@]3(C)O[C@H]3[C@H]3OC(=O)C(=C)[C@@H]3CC1)=C\CC[C@@]1(C)O[C@@H]21` was tested, and the growth was -51.3% (active).
With `C=C1C(=O)O[C@H]2[C@H]1CCC(/C=N/c1ncc(Br)cc1N)=C\CC[C@@]1(C)O[C@@H]21` the growth was -51.7% (active).

These compounds were tested on A549/ATCC NSCLC in the same assay as above. Details: 10 µM unless noted.

First: CC(C)CSc1nc(Nc2ccccc2)c(C#N)c(-c2ccc(F)cc2)n1
Second: N#Cc1c(-c2ccc(Cl)cc2)cc(-c2cc3ccccc3o2)nc1SCC(=O)c1ccc(Cl)cc1
The growth of the first is lower: 21.4% for the first, 111% for the second.

Going from `CCCCC(=O)Nc1c(C(=O)Nc2ccccc2)sc2nc3c(cc12)C(OC(=O)CCCC)CCC3` (stereo unspecified) to `CC(=O)Nc1c(C(=O)Nc2ccccc2)sc2nc3c(cc12)C(OC(C)=O)CCC3` (stereo unspecified), the growth falls from 105% to 94.2%.

First: COC(=O)[C@]1(C)CCC[C@]2(C)[C@H]3C[C@H]4C(C(C)C)=C[C@]3(CC[C@H]21)[C@@H]1C(=O)N(CCC#N)C(=O)[C@@H]14
Second: C[C@H]1[C@H](C)CC[C@]2(C(=O)OCCOCCOCC[P+](c3ccccc3)(c3ccccc3)c3ccccc3)CC[C@]3(C)C(=CC[C@@H]4[C@@]5(C)CC[C@H](OC(=O)C(Cl)Cl)C(C)(C)[C@@H]5CC[C@]43C)[C@H]12
The growth of the first is higher: 86% for the first, 11.2% for the second.

First: COc1ccc(/C(=N\O)c2cc(C)c(OC)c(C)c2)cc1O
Second: COc1ccc(C2C(c3ccccc3)C(=O)N2c2cc(OC)c(OC)c(OC)c2)cc1I (stereo unspecified)
The growth of the first is higher: 22.2% for the first, 16.9% for the second.

Going from `O=C(Nc1nccs1)c1noc2ccccc12` to `Cc1ccccc1NC(=O)c1sc2nc(C)c(C(C)O)cc2c1N` (stereo unspecified), the growth falls from 95.7% to 36.2%.

First: CCOc1ccccc1C(=O)/C=C/c1cc2ccccc2[nH]c1=O
Second: COc1cc(/C=C/C(=O)c2cccs2)ccc1OCc1ccc(Cl)nc1
The growth of the first is lower: 16.8% for the first, 99% for the second.

First: Cc1ccc(-c2nc(C#N)c(S(=O)(=O)N(C)CCO)o2)cc1
Second: CN(C)CCCn1c2c(c3cc(-c4cccc(S(N)(=O)=O)c4)ccc3c1=O)C(=O)c1ccccc1-2
The growth of the first is higher: 99% for the first, 64.7% for the second.

First: Cc1ccc(C2CC(c3ccc(Nc4nc(NCCO)nc(NCCO)n4)cc3)=NN2c2ccc(Cl)cc2)cc1 (stereo unspecified)
Second: COc1ccc(C2CC(c3ccc(OC)cc3O)=NN2c2ccc(S(N)(=O)=O)cc2)cc1 (stereo unspecified)
The growth of the first is higher: 48.1% for the first, 21.7% for the second.

First: COC(=O)/C=C/c1cc(OC(C)=O)c2c(c1)C(C(=O)OC)C(c1ccc(OC(C)=O)c(OC(C)=O)c1)O2 (stereo unspecified)
Second: COc1ccc2cc(/C=C3\N=C(c4cc(OC)c(OC)c(OC)c4)OC3=O)c(OC)nc2c1
The growth of the first is lower: 37.4% for the first, 96.7% for the second.

First: N#Cc1ccc(C2C3=C(CCCC3=O)OC3=C2C(=O)c2ccccc2C3=O)cc1 (stereo unspecified)
Second: Nc1c(C(=O)Nc2cccc3ccccc23)sc2nc3c(cc12)CCCCC3
The growth of the first is higher: 108% for the first, 19.3% for the second.

Compared with `COCCOCCOCc1n(Cc2ccc3ccccc3c2)c2ccccc2[n+]1Cc1ccc2ccccc2c1`, `COc1cc(F)c(-c2nc3c(C)cccc3n2Cc2c(F)cccc2F)c(F)c1` is higher in growth: 33.1% for the first, 69.1% for the second.

Going from `C=C1C(=O)O[C@H]2[C@H]1CC/C(COC(=O)CCCCCCC(=O)OC/C1=C/CC[C@@]3(C)O[C@H]3[C@H]3OC(=O)C(=C)[C@@H]3CC1)=C\CC[C@@]1(C)O[C@@H]21` to `C=C1C(=O)O[C@H]2[C@H]1CC/C(COC(=O)CCCCCCCCC(=O)OC/C1=C/CC[C@@]3(C)O[C@H]3[C@H]3OC(=O)C(=C)[C@@H]3CC1)=C\CC[C@@]1(C)O[C@@H]21`, the growth falls from 97.2% to 77.1%.

First: CCCn1cc(/C=N\N=C2\C(=O)Nc3ccc(C)cc32)c2ccccc21
Second: Oc1ccc(CNNc2ccnc3c(O)cccc23)c2cccnc12
The growth of the first is higher: 63.9% for the first, 26.5% for the second.

First: Cc1c(Cl)cccc1NC(=O)c1sc2nc3c(cc2c1N)CCCCCC3
Second: N#Cc1c(-c2ccc(F)cc2)nc(N=Nc2c(O)[nH]c3ccc(Cl)cc23)nc1N1CCOCC1
The growth of the first is lower: 19.1% for the first, 23.8% for the second.

First: CC1(C)Cc2c(Br)c(Br)c(Br)c(OCC(O)CN3CCOCC3)c2O1 (stereo unspecified)
Second: C=C1C(=O)O[C@H]2[C@H]1CCC(/C=N/c1ncc(Br)cc1N)=C\CC[C@@]1(C)O[C@@H]21
The growth of the first is higher: 86.7% for the first, 57.4% for the second.

First: CCCCCOC(=O)c1ccccc1O
Second: O=C1CCC23OC(c4ccccc4N12)C(O)C(O)C3O (stereo unspecified)
The growth of the first is higher: 96.2% for the first, 94.5% for the second.

In the case of `CCN1CCN(c2ccc(NC(=O)Nc3nc4ccc(-c5ccccc5OC)cc4s3)cc2)CC1`, the growth is reported as -77.1% (active).
With `C=C(C)[C@@H]1CC[C@]2(C(=O)OCCOCCOCC[P+](c3ccccc3)(c3ccccc3)c3ccccc3)CC[C@]3(C)[C@H](CC[C@@H]4[C@@]5(C)CC[C@H](OC(=O)C(Cl)Cl)C(C)(C)[C@@H]5CC[C@]43C)[C@@H]12` the growth was 6.87% (active).
In the case of `O=C(Nc1ccc(S(=O)(=O)NC2CCCCCC2)cc1)C(c1ccccc1)S(=O)(=O)c1ccc(F)cc1` (stereo unspecified), the growth is reported as -12.4% (active).
With `CCc1ccc(OCc2ccccc2C(=O)Nc2ccc3nc(C)cc(N)c3c2)cc1` the growth was -73.6% (active).
For `CCCCCCCCCCCCCC1=NCC[N+]1(CCO)Cc1ccccc1` (stereo unspecified), the growth was -68.8% (active).
